A short description of test [1]: cAMP Responsive Elements (CRE) small molecule antagonists, cell-based qHTS assay: qHTS cell viability counter screen (AID 2060913). Note: nearly all actives have a fitted effect of over 40% in size. Note: potency is the fitted concentration of half-maximal effect. The essentials: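 Cytotoxicity counter screen multiplexed with the CRE-bla antagonist read: HEK293T cells in DMEM with dialyzed FBS and 25 mM HEPES were treated 3 hrs under 0.25 uM final NKH477, then viability measured by CellTiter-Glo luminescence.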

Test [2] can be described thus: cAMP Responsive Elements (CRE) small molecule agonists, cell-based qHTS assay: qHTS cell viability counter screen (AID 2060914). Note: nearly all actives have a fitted effect of over 50% in size. The essentials: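 Cells are seeded and incubated 18 h, treated with compounds in DMSO for 3 h, read for the bla reporter, then given CellTiter-Glo; luminescence is measured after 30 min at room temperature.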
In general terms: In qHTS, concentration-response curves come from the screen itself.

SMILES strings stand for the structures. “And” between values parts separate entries of the source, which are not always exact repeats. Equal entries are not always repeated. Inconclusive results are not listed. A call without a number means that no potency is given here. A number with no mark means an inactive call. The source made the active and inactive calls. Calls come from the whole dose curve; as a rule, active = well fitted cell-killing curve with a large enough effect in the repeat runs; inconclusive = weak or mixed curves, or effect the other way; inactive = flat fitted curve, though single readings scatter.

With `S=C=NCc1ccccc1`, the Potency result in test [1] is “inactive”.

On to `ClCc1ccccc1`, for which, in test [1], the Potency result is “inactive”. The same measure, in the same setting: under `ClC1C(Cl)C(Cl)C(Cl)C(Cl)C1Cl` (stereo not given) stands “inactive”; under `CC(C)N(C(=O)SCC(Cl)=C(Cl)Cl)C(C)C`, “inactive”.

In the case of `CCC1CCC(=O)O1` (stereo not given), the Potency entry in test [1] was “inactive”. On the same count and under the same terms, under `c1ccc(-c2cccc(-c3ccccc3)c2)cc1` stands “inactive”; under `N#C/C(N)=C(/N)C#N`, “inactive”; under `CCCCCCBr`, “inactive”.

With `Brc1c(Br)c(Br)c(Oc2c(Br)c(Br)c(Br)c(Br)c2Br)c(Br)c1Br`, the viability change, negative = cytotoxic in test [1] is -10% [at 18.9 µM].

As for `CCN(CC)C(=O)SCc1ccc(Cl)cc1`, in test [1], the Potency entry is “inactive”. Still for that read-out and setting: the result for `Nc1ccc(Cc2ccc(N)cc2)cc1` reads “inactive”; that for `COc1cc(CC#N)cc(OC)c1OC`, “inactive”; that for `CC(C)(O)c1cnn2c(-c3ccc(F)c(-c4c(F)cccc4C#N)c3)cnc2n1`, “inactive”. On the same count and under the same terms, the result for `CC(C)NC(C)C` reads “inactive”; that for `O=[N+]([O-])[O-].[Tl+]`, “inactive”; that for `c1ccc(Nc2ccc(Nc3ccccc3)cc2)cc1`, “inactive”. Same read-out and setting: the result for `ClC1=C(Cl)[C@]2(Cl)[C@@H]3[C@H]4C[C@H]([C@@H]5O[C@H]45)[C@@H]3[C@@]1(Cl)C2(Cl)Cl` reads “inactive”; that for `O=[N+]([O-])c1ccc([As](=O)(O)O)cc1`, “inactive”. `C=CCN1C[C@H](C)N([C@H](c2ccc(C(=O)N(CC)CC)cc2)c2cccc(OC)c2)C[C@H]1C`: in test [1], the Potency result is “inactive”. The same measure, in the same setting: the result for `CC(C)Oc1cccc(NC(=O)c2ccccc2C(F)(F)F)c1` reads “inactive”; that for `CC(c1ccc(O)cc1)(c1ccc(O)cc1)c1ccc(O)cc1`, “inactive”; that for `Nc1cc(Cl)ccc1Cl`, “inactive”. The same measure, in the same setting: the result for `COc1ccc([N+](=O)[O-])cc1O` reads “inactive”. Same read-out and setting: under `Cn1cc(C2=C(c3cn(C4CCN(Cc5ccccn5)CC4)c4ccccc34)C(=O)NC2=O)c2ccccc21` stands “inactive”; under `O=[N+]([O-])/C=C/c1ccccc1`, “inactive”; under `C#C[C@]1(O)CC[C@H]2[C@@H]3CCC4=CC(=O)CCC4=C3C=C[C@@]21CC`, “inactive”.

As to `O=C(NC(=O)c1cc(F)c(F)cc1Cl)Nc1cc(F)ccc1N1CCC(C(=O)O)CC1`, the Potency entry in test [1] is “inactive”.

`II`: the Potency result in test [1] is “inactive”. Same read-out and setting: under `O=C(O)C(F)(F)C(F)(F)C(F)(F)C(F)(F)C(F)(F)C(F)(F)F` stands “inactive”.

On to `O=CC=O`, for which the Potency result in test [1] is “inactive”. Consider `O=[N+]([O-])c1cc([N+](=O)[O-])c2ccccc2c1`, for which, in test [1], the Potency result is “inactive”. Still for that read-out and setting: the result for `Clc1ccc(COC(Cn2ccnc2)c2ccc(Cl)cc2Cl)cc1` (stereo not given) reads 50.8 µM (active) and 45.1 µM (active); that for `CC(C)[N+](C)(CCC(C(N)=O)(c1ccccc1)c1ccccc1)C(C)C`, “inactive”; that for `CCCCC(CC)COC(=O)c1ccccc1C(=O)OCC(CC)CCCC` (stereo not given), “inactive”. Still for that read-out and setting: the result for `NC(=O)C(Cl)Cl` reads “inactive”; that for `CC(Cc1ccc(C(C)(C)C)cc1)CN1C[C@@H](C)O[C@@H](C)C1` (stereo not given in full), “inactive”. Still for that read-out and setting: under `Cc1cccc(N)c1` stands “inactive”.

On to `CCOP(=O)(NC(C)C)Oc1ccc(SC)c(C)c1` (stereo not given), for which, in test [1], the Potency entry is “inactive”. On the same count and under the same terms, under `CCc1ccccc1C` stands “inactive”; under `Nc1cc(Cl)ccc1O`, “inactive”.

With `O=P(O)(O)c1ccccc1`, the Potency result in test [1] and in test [2] was “inactive” throughout.

Take `CN(C1CCCCC1)C1CCCCC1`: the Potency result in test [1] and in test [2] was “inactive” throughout. As for `Nc1cc(Cl)cc(Cl)c1`, the Potency result in test [1] and in test [2] was “inactive” throughout.

Turning to `ClC(Cl)(Cl)c1ccccc1`, the Potency entry in test [1] and in test [2] was “inactive” each time. Turning to `ClC(Cl)=C(Cl)C(Cl)=C(Cl)Cl`, the Potency result in test [1] and in test [2] was “inactive” each time. In the case of `ClC(Cl)(Cl)Br`, the Potency entry in test [1] and in test [2] was “inactive” each time.

Take `Nc1cnn(-c2ccccc2)c(=O)c1Cl`: the Potency result in test [1] and in test [2] was “inactive” in each case. On to `COc1cccc([C@@]2(O)CCCC[C@@H]2CN(C)C)c1`, for which the Potency result in test [1] and in test [2] was “inactive” in each case. Regarding `O=C1c2ccccc2C(=O)N1SC(Cl)(Cl)Cl`, the Potency entry in test [1] and in test [2] was “inactive” in each case. Turning to `Cc1ccn2nc(S(=O)(=O)Nc3c(F)cccc3F)nc2n1`, the Potency result in test [1] and in test [2] was “inactive” in each case.

Consider `Nc1c(Br)cc(Br)c2c1C(=O)c1ccccc1C2=O`, for which the viability change, negative = cytotoxic in test [1] is 10% [at 18.9 µM]. Further, the activity change, negative = cytotoxicity in test [2] was -19.1% [at 18.9 µM]. As for `CON(C)C(=O)Nc1ccc(Cl)c(Cl)c1`, the Potency result in test [1] and in test [2] was “inactive” in each case. In the case of `CC(C)C(C)(N)C#N` (stereo not given), the Potency result in test [1] and in test [2] was “inactive” throughout. Regarding `Cc1cccc2sc3nncn3c12`, the Potency result in test [1] and in test [2] was “inactive” throughout.

For the molecule `CCCC(=O)Cl`, the Potency entry in test [1] and in test [2] was “inactive” throughout. For `COC(=O)NC(=S)Nc1ccccc1NC(=S)NC(=O)OC`, the Potency result in test [1] and in test [2] was “inactive” in each case. In the case of `CC(C)C1(C)N=C(c2nc3ccccc3cc2C(=O)O)NC1=O` (stereo not given), the Potency entry in test [1] and in test [2] was “inactive” each time. Consider `O=Cc1ccc(Cl)cc1Cl`, for which the Potency result in test [1] and in test [2] was “inactive” in each case. On to `O=C1CN2CCOC2(c2ccccc2Cl)c2cc(Cl)ccc2N1` (stereo not given), for which the Potency entry in test [1] and in test [2] was “inactive” throughout. Take `CN(CCO)CCO`: the Potency result in test [1] and in test [2] was “inactive” in each case. Take `Oc1ccc(C(c2ccc(O)cc2)(C(F)(F)F)C(F)(F)F)cc1`: the Potency entry in test [1] and in test [2] was “inactive” throughout. On to `CCOC(=O)N(C)N=O`, for which the Potency result in test [1] and in test [2] was “inactive” in each case. With `FC(Cl)(Cl)Cl`, the Potency result in test [1] and in test [2] was “inactive” in each case. Turning to `Clc1ccc(C2(Cn3cncn3)OCCO2)c(Cl)c1`, the Potency entry in test [1] and in test [2] was “inactive” throughout. For the molecule `CC(C)c1ccc(NC(=O)N(C)C)cc1`, the Potency entry in test [1] and in test [2] was “inactive” in each case.

Turning to `CC(=O)NC1CCSC1=O` (stereo not given), the Potency result in test [1] and in test [2] was “inactive” in each case. On to `Cc1c([N+](=O)[O-])cc2c(c1[N+](=O)[O-])C(C)(C)CC2(C)C`, for which the Potency entry in test [1] and in test [2] was “inactive” throughout. As to `CC(Cl)CCl` (stereo not given), the Potency result in test [1] and in test [2] was “inactive” throughout.

Turning to `CCCCN(CC)C(=O)SCCC`, the Potency entry in test [1] and in test [2] was “inactive” in each case. As to `COP(=O)(OC)O/C(C)=C/C(=O)N(C)C`, the Potency entry in test [1] and in test [2] was “inactive” throughout.

Values taken from PubChem BioAssay (Tox21).
